Source: PubChem (Milwaukee Institute for Drug Discovery)
In the library only some 7.6% were active in any assay of this set; here they are far more common.
Cy5 interf NS3h: counter-screen for HCV NS3 helicase inhibitors: fluorescence interference; fluorescence interference ratio at 100 µM; actives 6% (n = 16,000); AID 720488; Cy5-dT15 DNA with NS3h; actives lie on both sides; signal over control mean, under 1 quenches;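 active means compound fluorescence over control fluorescence at most 0.8, a quencher, or at least a set upper limit, an enhancer; inactive means ratio between 0.8 and the set upper limit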
HCV NS3h FP: hepatitis C NS3 helicase inhibition, primary screen. NS3h Cy5-dT15 DNA binding, fluorescence polarization. inhibition, % at 100 µM. actives 1.6% (n = 16,000). AID 687043;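 active means inhibition above the average over every tested compound plus 3 SD, cut at about 40% in these data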
HCV NS3h conf: confirmation of hepatitis C virus NS3 helicase inhibitors | shares compounds with HCV NS3h FP | actives 20% (n = 240) | AID 720485 | NS3h binding to Cy5-dT15 DNA, fluorescence polarization | inhibition, % at 100 µM;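 active means percent inhibition of 50% or more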
SSB-DNA FP CB: disrupts E. coli SSB binding to DNA in counter-screen; shares compounds with HCV NS3h FP; E. coli SSB binding Cy5-dT15, fluorescence polarization; inhibition, % at 100 µM; actives 40% (n = 240);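 active means inhibition of at least 50%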;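 further: displacers lower Cy5 polarization so higher inhibition means more SSB displaced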
Target sequence (P0AGE0 whole entry, looked up): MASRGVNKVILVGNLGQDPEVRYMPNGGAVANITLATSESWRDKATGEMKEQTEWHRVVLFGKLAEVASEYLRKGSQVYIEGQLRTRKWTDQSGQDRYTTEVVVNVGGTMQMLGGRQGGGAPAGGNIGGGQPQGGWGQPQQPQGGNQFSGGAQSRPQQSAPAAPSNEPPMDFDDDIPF
Cy5 SSB fluor CB: counter-screen for HCV NS3 helicase inhibitors: fluorescence interference. fluorescence interference ratio at 100 µM. Cy5-dT15/E. coli SSB fluorescence interference; actives lie on both sides. shares compounds with HCV NS3h FP. AID 720487. actives 8% (n = 240);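 active means fluorescence interference ratio at or above 1.2, signal boosting, or at or below 0.8, signal quenching; inactive means ratio between 0.8 and 1.2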;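 further: ratio of compound well signal to mean negative control signal so 1 means no effect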
Cy5 interf conf: Cy5 fluorescence interference, confirmation counter-screen. Cy5-dT15 DNA/NS3h fluorescence interference counterscreen. actives 44% (n = 240). fluorescence interference ratio at 100 µM, hits read low. AID 720489. shares compounds with HCV NS3h FP;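 active means fluorescence interference ratio at or below 0.8 quencher or at or above a set limitenhancer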;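 further: ratio of compound fluorescence to mean of negative controls so 1 means no interference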
* hit, by the source's call; . = not tested or not shown.

SMILES	Cy5 interf NS3h	HCV NS3h FP	HCV NS3h conf	SSB-DNA FP CB	Cy5 SSB fluor CB	Cy5 interf conf
COc1ccc(CCNC(=O)CN(c2cccc([N+](=O)[O-])c2)S(=O)(=O)c2ccccc2)cc1OC	1	14	.	.	.	.
CCc1ccc(NC(=O)C(=O)NC2CC(C)(C)NC(C)(C)C2)cc1	1	-3	.	.	.	.
CC12CC3CC(C)(C1)CC(CNC(=O)Nc1ccccc1)(C3)C2	1	6	.	.	.	.
O=C1/C(=C\c2ccc(I)cc2)SC(=S)N1c1cccc(Cl)c1	1.1	8	.	.	.	.
O=C1NC(=O)N(c2cccc(F)c2)C(=O)/C1=C/c1ccc(OCc2cccc(C(=O)O)c2)cc1	1	41*	13	39	0.95	0.75*
O=[N+]([O-])c1cccc(S(=O)(=O)N2CCOCC2)c1	0.95	1	.	.	.	.
COc1ccc(N2C(=O)NC(=O)/C(=C\c3ccc(O)c(Cl)c3)C2=O)cc1	1.1	47*	15	13	0.98	0.75*
O=C1C(=Cc2ccccc2Br)C(=O)c2ccccc21	0.91	74*	51*	11	0.98	0.97
COCCNC(=O)CN(c1ccc(C)cc1)S(=O)(=O)c1ccc(SC)cc1	0.92	4	.	.	.	.
Cc1ccc(N[C@@H]2C[C@H](O)[C@@H](CO)O2)cc1C	0.95	-1	.	.	.	.
COc1ccc(C(O)=C2C(=O)C(=O)N(CCc3ccccc3)C2c2ccc(C)cc2)cc1 (stereo not drawn)	1.1	-11	.	.	.	.
CC(O)c1cccc(NC(=O)c2cc3n(n2)C(C(F)(F)F)CC(c2ccc(F)cc2)N3)c1 (stereo not drawn)	0.96	15	.	.	.	.
O=C1CCCCC1C(Nc1ccc2ncccc2c1)c1ccc(F)cc1 (stereo not drawn)	0.87	-6	.	.	.	.
CCOC(=O)c1c(NC(=S)NC(=O)c2ccc(OC)cc2)sc2c1CCC(C)C2 (stereo not drawn)	1	5	.	.	.	.
C=CCN1C(=O)/C(=C/c2cccc(Br)c2)SC1=S	0.94	0	.	.	.	.
COc1ccc(S(=O)(=O)Nc2ccc([N+](=O)[O-])cc2OC)cc1	0.98	11	.	.	.	.
CC1=C/C(=N/N=C2\NC(=O)C(CC(=O)Nc3ccc(C(=O)O)cc3)S2)CC(C)(C)C1 (stereo not drawn)	1.1	89*	62*	95*	0.89	0.75*
CCN(CC)c1ccc(/C=C2\SC(=S)N(C3CCS(=O)(=O)C3)C2=O)cc1 (stereo not drawn)	1.1	-9	.	.	.	.
Cc1ccc(-c2ccc(/C=C3\C(=O)NN(c4ccccc4)C3=O)o2)c([N+](=O)[O-])c1	0.92	25	.	.	.	.
Cc1ccc(-n2c(-c3ccccc3F)nc3c(cnn3-c3ccccc3)c2=O)cc1	1.2	41*	3	7	1.1	0.77*
CCN(CC)CCNC(=O)c1ccc(NC(=S)NC(=O)c2cccnc2)cc1	0.72*	63*	41	36	0.77*	0.81
COc1cc(C=C2C(=O)NC(=O)NC2=O)cc(Br)c1OCc1ccc([N+](=O)[O-])cc1	0.73*	73*	19	44	0.85	0.58*
COc1ccccc1OCCNc1cc(Cl)ccc1[N+](=O)[O-]	1	3	.	.	.	.
O=C1NC(=S)S/C1=C\c1ccc(-c2ccccc2C(=O)O)o1	0.87	62*	53*	110*	0.79*	0.91
CCOc1ccc(-c2nnc(NC(=O)Nc3ccc(Cl)c(Cl)c3)s2)cc1	1	21	.	.	.	.
SMILES	Cy5 interf NS3h	HCV NS3h FP	HCV NS3h conf	SSB-DNA FP CB	Cy5 SSB fluor CB	Cy5 interf conf
CC(=O)Nc1cccc(Oc2ccc3c(c2)C(=O)N(c2ccccc2)C3=O)c1	0.99	8	.	.	.	.
C=CCN1C(=O)NC(=O)/C(=C/C=C/c2ccco2)C1=O	1.3*	78*	46	41	1.1	0.76*
CCn1nnnc1-c1ccc(OC)c(S(=O)(=O)NCCc2ccc(OC)c(OC)c2)c1	0.98	5	.	.	.	.
COc1cccc(/C=N\Nc2nc(C)cc(=O)[nH]2)c1O	0.96	6	.	.	.	.
Cc1c(NC(=O)c2ccc(-c3ccc(Cl)cc3Cl)o2)cccc1-c1nc2ncccc2o1	1	-18	.	.	.	.
C=CCc1cccc2cc(C(=O)Nc3cccc4c3C(=O)c3ccccc3C4=O)c(=O)oc12	0.94	58*	-1	-3	1	1
C=CCn1cc(C)c(=O)n(CC(C)C)c1=O	1	-1	.	.	.	.
O=C1NN(c2ccccc2)C(=O)/C1=C/c1ccc([N+](=O)[O-])o1	0.77*	82*	52*	117*	0.86	0.9
COc1ccc(Br)cc1/C=C/C(=O)N1CCN(c2ccc([N+](=O)[O-])cc2)CC1	1.1	11	.	.	.	.
